Assay outcomes deposited in PubChem by several laboratories.
Rows were chosen to be rich in hits. Some 1.4% of all compounds tested hit in one or more screens of this group.
S1P2 antag: S1P2 (human) receptor antagonism. 0.21% of 97,000 active. cell-based S1P2 antagonist assay, inhibition at 5 uM. inhibition, % at 5 µM; in the data active = inhibition above about 45%;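 note: CRE beta-lactamase reporter cells expressing human S1P2 stimulated with S1P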
Target sequence (O95136 whole entry, looked up): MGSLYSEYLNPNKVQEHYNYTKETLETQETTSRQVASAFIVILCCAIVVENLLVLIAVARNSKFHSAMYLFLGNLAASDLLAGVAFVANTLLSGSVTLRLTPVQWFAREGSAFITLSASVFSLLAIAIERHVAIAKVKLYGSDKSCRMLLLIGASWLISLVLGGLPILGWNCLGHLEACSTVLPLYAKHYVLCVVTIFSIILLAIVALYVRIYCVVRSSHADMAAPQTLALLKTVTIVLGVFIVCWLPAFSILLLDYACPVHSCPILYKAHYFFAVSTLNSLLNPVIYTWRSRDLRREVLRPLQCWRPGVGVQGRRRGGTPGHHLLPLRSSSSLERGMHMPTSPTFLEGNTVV
S1P2 ag: activates the human S1P2 receptor; AID 729; activation, % at 4.5 µM; 0.46% of 97,000 active; O95136; S1P2-expressing cell line, agonist reporter read-out; in the data active = activation above about 16%
Smad3 FoxH1 inh: inhibitors of human Smad3 transcription factor binding; P84022; TR-FRET Smad3/Dy647-FoxH1 peptide binding, europium anti-His; inhibition, % at 25 µM; 0.29% of 88,000 active;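 active = compounds that reduce the energy-transfer binding signal between the protein and its labelled peptide by more than half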
MT1-MMP txn act: activates MT1-MMP transcription | HT1080 MT1-MMP promoter luciferase reporter, luminescence, overnight; stronger effect = higher value | activation factor at 10 µM | 0.16% of 86,000 active | AID 750;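 active = activation factor of at least 2 for MT1-MMP transcription at 10 µM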
GALR2 antag: antagonists of human galanin receptor 2 (GALR2); O43603; GALR2-expressing cells, antagonist mode; inhibition, % at 4 µM; 0.39% of 140,000 active; AID 828;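 note: cells stimulated with galanin 1-16 at roughly its EC80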
Target sequence (O43603 whole entry, looked up): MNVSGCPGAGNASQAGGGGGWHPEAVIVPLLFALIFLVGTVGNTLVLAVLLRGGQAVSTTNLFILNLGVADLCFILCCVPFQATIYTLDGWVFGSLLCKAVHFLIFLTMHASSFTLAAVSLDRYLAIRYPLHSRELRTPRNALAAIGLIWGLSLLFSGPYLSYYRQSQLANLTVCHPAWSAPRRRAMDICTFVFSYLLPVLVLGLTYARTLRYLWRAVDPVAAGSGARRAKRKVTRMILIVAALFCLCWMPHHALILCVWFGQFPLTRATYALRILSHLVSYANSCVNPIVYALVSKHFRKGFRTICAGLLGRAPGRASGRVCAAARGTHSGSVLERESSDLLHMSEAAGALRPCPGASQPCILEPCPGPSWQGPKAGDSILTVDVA
GALR2 agonist: agonists of human galanin receptor 2 (GALR2) | O43603 | GALR2-expressing cells, agonist activation read-out | activation, % (no concentration beside the values) | 0.48% of 140,000 active; in the data active = activation above about 5%, passing the limit was not always enough
GALR2 blk conf: GALR2 (human) antagonism confirmed; shares compounds with GALR2 antag; GALR2-expressing cells, antagonist mode, inhibition; inhibition, % at 4 µM; 60% of 480 active; AID 866;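 note: cells stimulated with galanin at about its EC80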
BLA inh counter: inhibits beta-lactamase reporter in GALR2 antagonist counterscreen. 36% of 480 active. shares compounds with GALR2 antag. inhibition, % at 4.2 µM. CHO NFAT-BLA reporter, beta-lactamase FRET, thapsigargin-stimulated;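 active = inhibition above the mean inhibition across tested compounds plus 3 SD, cut at about 27% in these data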
Hits are given with their value; - = inactive; . = no result shown. Cut-off read from the data, not from the text of the source, unless noted: active = inhibition above about 27%; inactive = the rest.

SMILES	S1P2 antag	S1P2 ag	Smad3 FoxH1 inh	MT1-MMP txn act	GALR2 antag	GALR2 agonist	GALR2 blk conf	BLA inh counter
Oc1c(Cl)cccc1C=Nc1cc(C(F)(F)F)ccc1N1CCCC1	-	-	.	.	31.9	-	-	-
C[C@@]1(CO)[C@H](O)CC[C@]2(C)[C@@H]1CC[C@H]1C[C@H]3C[C@]12CC[C@@]3(O)COC(=O)CN	.	.	-	.	.	.	.	.
C[C@H](Oc1ccc(Oc2cnc3ccc(Cl)cc3n2)cc1)C(=O)O	.	.	-	.	.	.	.	.
CC(C)(C)c1ccc(OCCNC(=O)c2ncn[nH]2)cc1	-	-	.	.	31	-	-	-
Cc1[nH]c2ccccc2c1/C=N/NC(=O)c1cc(-c2cccs2)[nH]n1	.	.	.	.	28.4	-	-	-
O=C1C=CC(O)(c2cc(=O)c3c(O)cc(O)cc3o2)C=C1	.	.	.	.	90.1	-	82.6	39.3
COCCn1c(N)c(C#N)c2nc3ccccc3nc21	-	-	-	-	-	-	.	.
CCOC(=O)COc1ccc(S(=O)(=O)NCc2ccncc2)cc1	-	-	-	-	33	-	33	-
O=C1/C(=C\c2ccccc2)[C@@H](NC2CCCCC2)c2ccccc21	.	.	-	.	.	.	.	.
Cc1cccc2c1Oc1ccccc1[C@H]2NC(=O)c1ccc([N+](=O)[O-])cc1	.	.	-	.	.	.	.	.
CC(NC(=O)Nc1nnc(C(F)(F)F)s1)(C(F)(F)F)C(F)(F)F	-	-	-	-	38.1	-	-	-
CC(=O)Oc1cccc(/C=c2\sc3nc(-c4ccco4)nn3c2=O)c1	-	-	-	-	-	-	.	.
COc1ccc(CNC(=O)Cc2nn(C)c(=O)c3ccccc23)cc1	-	-	-	.	36	-	-	-
Cc1ccc(S(=O)(=O)NCC(=O)NCc2ccncc2)cc1	-	-	-	-	-	-	.	.
COc1ccc(CCNc2c(C)c(C)nc3ncnn23)cc1	69	-	.	-	31	-	39	-
O=C1c2ccccc2C(=O)N1c1ccc(Cc2ccc(N3C(=O)c4ccccc4C3=O)cc2)cc1	.	.	-	.	.	.	.	.
Cc1nc2ccc(NC(=O)c3ccc(Cl)c(S(=O)(=O)N(C)c4ccccc4)c3)cc2s1	.	.	.	.	-	-	.	.
O=C(Cn1cnc2c(nnn2Cc2ccc(Cl)cc2)c1=O)NCc1ccco1	-	-	-	-	-	-	.	.
Oc1ccccc1N=Nc1nc(-c2ccccc2)c(-c2ccccc2)[nH]1	-	-	.	.	29.1	-	33.5	-
Cc1ccc(C(=O)N/C(=C/c2cccs2)C(=O)NCc2ccco2)cc1	.	.	.	.	27	-	-	-
Cn1cnc([N+](=O)[O-])c1S(=O)(=O)c1cccc(Cl)c1	.	.	.	.	47.4	-	43.0	-
O=C(Nc1cccc(S(=O)(=O)N2CCCC2)c1)c1ccc2c(=O)n3c(nc2c1)CCCCC3	.	.	.	.	34.5	-	-	-
COc1ccc(-c2noc(CCC(=O)Nc3ccc4c(c3)OCCO4)n2)cc1	-	-	-	.	28.4	-	-	-
O=C(COC(=O)c1ccccc1C(=O)c1ccc(Cl)c([N+](=O)[O-])c1)NC1CCCCCC1	58.9	-	.	.	31.2	-	64.2	51.6
COc1ccc(C(=O)c2cc([N+](=O)[O-])ccc2N2CCOCC2)cc1	.	.	.	.	33.9	-	27.9	49.5
SMILES	S1P2 antag	S1P2 ag	Smad3 FoxH1 inh	MT1-MMP txn act	GALR2 antag	GALR2 agonist	GALR2 blk conf	BLA inh counter
Cc1sc2ncnc(NCC3COc4ccccc4O3)c2c1C (centres undefined)	.	.	.	.	38.6	-	45.6	-
O=C(Nc1nc(-c2ccccc2)ns1)c1cccs1	-	-	-	-	36	-	-	-
Cc1nc2ccc(NC(=O)c3cc(S(=O)(=O)N(C)c4ccccc4)ccc3Cl)cc2s1	.	.	.	.	36.8	-	31.2	-
Cc1ccc(S(=O)(=O)Nc2ccccc2C(=O)c2ccc(C)c(C)c2)cc1	.	.	-	.	.	.	.	.
CCOC(=O)[C@]1(CC(=O)O)CCCC1=O	.	.	-	.	.	.	.	.
Cc1sc2ncnc(NCc3ccccc3)c2c1C	-	-	-	-	29.4	-	-	-
CCCS(=O)(=O)O	.	.	-	.	.	.	.	.
CCCn1c(CC)nc([N+](=O)[O-])c1S(=O)(=O)c1ccccc1	-	-	.	.	-	-	.	.
CCOC(=O)CSc1nc(C)cc(=O)[nH]1	-	-	-	-	32.1	-	-	-
c1ccc(CN2CCN(c3ncnc4c3[nH]c3ccccc34)CC2)cc1	78.1	-	-	-	35.7	-	39.7	-
Cc1ccsc1/C=N/Nc1nc2ccccc2[nH]1	.	.	.	.	32.5	-	38.4	-
Cc1ccc2[nH]c3c(N4CCCCCC4)ncnc3c2c1	91.7	-	-	-	37.8	-	41.5	-
COc1ccc2nc(NCN3C(=O)c4ccccc4C3=O)sc2c1	.	.	-	.	.	.	.	.
N[C@@H](Cc1ccnnc1)C(=O)O	.	.	-	.	.	.	.	.
O=C(O)CN(CCN(CC(=O)O)CC(=O)O)CC(=O)O.[Cu+2]	.	.	-	.	.	.	.	.
Cc1cccnc1Nc1nc(-c2ccccn2)cs1	-	-	-	.	27	-	51	31
CC(CO)(CO)Nc1ncnc2ccccc12	.	.	-	.	.	.	.	.
CCN1/C(=C/c2ccc3cc(C)ccc3[n+]2CC)Sc2ccccc21	.	.	.	.	46	-	48	49
COc1ccc(-c2nnc(SCc3nc4ccccc4s3)n2C(C)C)cc1	-	-	.	.	28.6	-	-	-
CCOC(=O)c1ccc(N2C(=O)CC(N3CCC(O)(c4ccc(Br)cc4)CC3)C2=O)cc1 (centres undefined)	46.4	-	-	-	29.8	-	39.6	-
CCC1=Nc2cc(C(=O)NCCCOC)ccc2Sc2ccccc21	-	-	-	-	-	-	.	.
O[C@@H](c1cc(-c2ccc(Cl)cc2)nc2ccccc12)[C@@H]1CCCCN1	.	.	-	.	.	.	.	.
Cc1ccccc1NC(=O)/C=C/c1ccc([N+](=O)[O-])s1	.	.	.	.	34.0	-	59.8	62.4
O=C(Nc1ccc(N2CCOCC2)cc1)c1ccc(Cl)nc1	-	-	-	-	-	-	.	.
CC(=O)c1c(C)[nH]c(C(=O)COC(=O)c2cc(S(=O)(=O)N(C)c3ccccc3)ccc2Cl)c1C	.	.	.	.	28	-	-	-
SMILES	S1P2 antag	S1P2 ag	Smad3 FoxH1 inh	MT1-MMP txn act	GALR2 antag	GALR2 agonist	GALR2 blk conf	BLA inh counter
C[N+](C)(C)[C@H](Cc1c[nH]c(=S)[nH]1)C(=O)O	.	.	-	.	.	.	.	.
O=C(c1ccccc1)N(Cc1ccc2c(c1)OCO2)Cc1nc2ccccc2c(=O)[nH]1	-	-	-	-	-	-	.	.
O=C(CN(CC1CCCO1)C(=O)CCC(=O)Nc1ccccn1)NCc1ccccc1 (centres undefined)	-	-	-	-	29.7	-	-	-
O=C(Nc1nc(-c2ccccc2)cs1)c1cccs1	-	-	-	-	-	-	.	.
Cc1[nH]nc(N=CC2=C(O)CC(c3ccco3)CC2=O)c1-c1ccccc1 (centres undefined)	-	-	-	-	-	-	.	.
O=C(Cn1ncc(Cl)c(Cl)c1=O)N1CCN(S(=O)(=O)c2ccc3ccccc3c2)CC1	.	.	.	.	29	-	56	-
CC(NC(=O)Cn1ncc(Cl)c(Cl)c1=O)C12CC3CC(CC(C3)C1)C2 (centres undefined)	.	.	.	.	57	-	72	74
COc1ccc(CNC(=O)CSc2nc3c(c(=O)n(C)c(=O)n3C)n2C)cc1	-	-	-	-	-	-	.	.
O=C(O)[C@H]1CCCN1Cc1ccc2c(c1)OCO2	.	.	-	.	.	.	.	.
Cc1ccc(S(=O)(=O)NCc2ccncc2)cc1	-	-	-	-	31	-	39	-
Cc1cc(Nc2cccc(Cl)c2)nc(NCc2ccccc2)n1	.	.	.	.	31.2	-	51.2	-
Cc1ccc(C(=N)c2ccccc2Cc2cccc3ccccc23)c2ccccc12	.	.	-	.	.	.	.	.
